Measured values from PubChem BioAssay AID1022 (Emory University Molecular Libraries Screening Center, 2008).
The campaign covered roughly 220,000 compounds. About 3,300 (1.5%) were called active.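 How the source made its calls: active means compounds that cut the protein-peptide binding signal by more than 50% relative to plate controls in a single-dose test; inactive means the rest.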 For the sample, actives were picked, then their nearest neighbours and some compounds at random.

Each molecule was assayed against Induced myeloid leukemia cell differentiation protein Mcl-1 (Homo sapiens) (UniProt Q07820) (assay: disruptors of Mcl-1 and Noxa BH3 peptide – biochemical, TR-FRET, 1536-well, primary screen (AID 1022;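 further: His-tagged Mcl-1 with rhodamine Noxa BH3 peptide and terbium anti-His antibody; 0% = Mcl-1 plus Noxa peptide wells and 100% = peptide-only wells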)). Conditions: TR-FRET Mcl-1/Noxa peptide binding, 2 h; at 21.7 µM; active compounds read high.
Chain of Induced myeloid leukemia cell differentiation protein Mcl-1 (Homo sapiens) (Q07820 whole entry, looked up): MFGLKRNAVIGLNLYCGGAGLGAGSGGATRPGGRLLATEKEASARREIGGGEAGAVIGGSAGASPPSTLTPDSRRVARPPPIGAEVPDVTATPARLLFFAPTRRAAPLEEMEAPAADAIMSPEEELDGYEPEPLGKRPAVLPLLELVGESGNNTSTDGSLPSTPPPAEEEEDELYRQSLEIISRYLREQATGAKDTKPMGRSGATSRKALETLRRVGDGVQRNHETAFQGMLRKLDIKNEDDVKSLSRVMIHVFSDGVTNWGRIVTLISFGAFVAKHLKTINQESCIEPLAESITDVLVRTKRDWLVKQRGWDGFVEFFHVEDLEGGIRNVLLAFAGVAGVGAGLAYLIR

Compound	inhibition
O=C(Cc1ccccc1)N1N=C(c2ccncc2)CC1(O)C(F)(F)F (stereo not given)	-12.4% (inactive)
COc1ccc(-c2cn(-c3ccc(OC)cc3)c(=S)[nH]2)cc1	11.3% (inactive)
CC(=O)Nc1ccc(NC(=O)CSc2ncnc3c2cnn3Cc2ccccc2)cc1	9.1% (inactive)
Nc1c(C(=O)c2cccs2)sc2nsc(SCCN3CCCCC3)c12	-16.9% (inactive)
O=C(NC1CCCCC1)N1CCc2[nH]c3ccccc3c2C1	-13% (inactive)
Oc1ccc(/C=N/N(Cc2ccccc2)c2ccccc2)cc1	27% (inactive)
Cc1ccc(S(=O)(=O)Nc2nc3ccccc3s2)cc1[N+](=O)[O-]	9.42% (inactive)
CCOC(=O)Cn1c(N)c(C(=O)OC)sc1=S	5.93% (inactive)
CCn1nc(C)c(/C=N/NC(=O)Cc2ccc(Cl)cc2)c1C	91.8% (active)
CCCSc1nc2c(c(=O)n(C)c(=O)n2C)n1Cc1ccc(C)cc1	-4.96% (inactive)
COc1ccc(NC(=S)NCCN2CCC(C)CC2)cc1	19.6% (inactive)
O=C(c1ccco1)N1CCN(CCOc2ccccc2)CC1	10.5% (inactive)
Cc1oc(C(N)=O)cc1COc1ccc(C(N)=O)cc1	7.05% (inactive)
CCOC(=O)c1ccc(S(=O)(=O)N(CCO)Cc2cc3cc(OC)c(OC)cc3[nH]c2=O)cc1	-2.09% (inactive)
COC(=O)CC1=NN(c2nc(C)cc(C)n2)C(=O)C1	68% (active)
CC(=O)N1C(=O)/C(=C2\SC(=S)N(NC(=O)c3ccc(O)cc3)C2=O)c2ccccc21	94.5% (active)
O=c1oc2ccccc2cc1-c1csc(Nc2ccc(O)cc2)n1	101% (active)
O=C(CS(=O)(=O)c1ccc(C(F)(F)F)cn1)NNC(=O)c1ccccc1	-2.05% (inactive)
O=C(Nc1ccc(S(=O)(=O)Nc2nccs2)cc1)c1cc(=O)[nH]c2ccccc12	38.3% (inactive)
CN(C)c1nc(=Nc2cccc(Cl)c2)ss1	13.4% (inactive)

Compound	inhibition
COc1ccc(/C=C/c2nnc(NC(=O)C(C)C)s2)cc1	12.2% (inactive)
CN1CCN(CCNC(=O)Nc2ccc([N+](=O)[O-])cc2)CC1	6.06% (inactive)
CCc1ccc2nc3sc(C(=O)Nc4nnc(CC)s4)c(N)c3cc2c1	90.1% (active)
Cc1nnc(N/N=C/c2cccs2)[nH]c1=O	-2.37% (inactive)
O=C(Nc1ccc(-c2csc(Nc3cccc(C(F)(F)F)c3)n2)cc1)c1cccc(C(F)(F)F)c1	16.6% (inactive)
CC(=O)NC(CC(=O)Nc1nccs1)c1ccccc1 (stereo not given)	-8.98% (inactive)
C/C(=N\NC(=O)CC(C)C)c1c(C(F)(F)F)[nH]n(-c2nc3ccccc3s2)c1=O	-81.1% (inactive)
Cc1ccc(C)c2[nH]c(=O)c(CN(Cc3cccnc3)C(=S)NCc3ccco3)cc12	4.29% (inactive)
CC(=O)NC(=S)Nc1ccc(NC(=O)c2cccnc2)cc1	1.75% (inactive)
CCOC(=O)C1(S(=O)(=O)c2ccccc2)CCN(Cc2ccccc2)CC1	10.4% (inactive)
O=C(Cn1nnc(-c2ccccc2)n1)N/N=C/c1ccc(-c2ccc(Cl)cc2)o1	54.1% (active)
CCOc1ccc(-c2n[nH]c(=S)n2/N=C/c2cc3c(cc2[N+](=O)[O-])OCO3)cc1	48.5% (inactive)
COc1ccc(N2CCC(CNC(=S)Nc3c(C)cccc3C)C2)cc1 (stereo not given)	17.1% (inactive)
Cc1cc(-c2n[nH]c(=S)n2/N=C/c2ccco2)n[nH]1	5.82% (inactive)
Oc1ccc(N2CCN(C(=S)NCc3ccccc3)CC2)cc1	61.1% (active)
COc1ccc2nc(NC(=O)NC3CCCCC3)sc2c1	-0.53% (inactive)
COCCNC(=O)Nc1ccc2nc(-c3ccco3)c(-c3ccco3)nc2c1	107% (active)
O=C1CSC(=S)N1/N=C/c1ccc(O)c([N+](=O)[O-])c1	85.6% (active)
COc1ccc(N2C(=O)CC(Sc3n[nH]c(-c4ccc(C)cc4)n3)C2=O)cc1 (stereo not given)	36% (inactive)
Nc1ccc(-c2nnc(-c3ccc(-c4ccccc4)cc3)o2)cc1	65.7% (active)

Compound	inhibition
Cc1ccc(/C=N/NC(=O)CN2CCN(Cc3ccccc3)CC2)s1	14.9% (inactive)
O=C1NC[C@@H](Cc2ccc(O)cc2)N(CCc2cccc(F)c2)C1=O	6.16% (inactive)
O=C(COC(=O)c1ccc(F)cc1F)Nc1ncccn1	65.1% (active)
COc1ccc(Nc2nc(-c3ccccc3)cs2)cc1	13.3% (inactive)
Cc1ccc(Cn2c(NC(=O)c3ccco3)nc3ccccc32)cc1	1.28% (inactive)
CC(=O)c1c(C)[nH]c(=S)c(C#N)c1-c1ccc(F)cc1	-4.64% (inactive)
Cc1cc(C(=O)Nc2ccccc2N2CCOCC2)c2ccccc2n1	-3.21% (inactive)
O=C(Nc1n[nH]c(C(F)(F)F)n1)c1cccs1	1.44% (inactive)
COc1ccc(OC)c(N=Cc2c(O)[nH]c3ccccc23)c1	20.4% (inactive)
CCOc1ccc(/C=N/Nc2nncc(-c3ccccc3)n2)cc1OC	14.2% (inactive)
O=C(NCC(c1cccs1)N1CCOCC1)c1cc(-c2ccccn2)nc2ccccc12 (stereo not given)	-1.37% (inactive)
S=c1[nH]nc(-c2cc(-c3ccccc3)n[nH]2)n1/N=C/c1c2ccccc2cc2ccccc12	79.6% (active)
C/C=C\C=C\C(=O)N1CC2(CC(c3cccc(NC(=O)/C(C)=C\C)c3)=NO2)C[C@H]1C(N)=O (stereo not given in full)	-3.38% (inactive)
O=C(Nc1ccc(Cl)cc1)/C(=C1\CCCN1)[N+](=O)[O-]	9.38% (inactive)
CCNC(=S)N1CCN(CCN=CC2=C(O)CC(C)(C)CC2=O)CC1	7.49% (inactive)
Clc1ccc2nc(-c3ccccc3)nc(C(Cl)Cl)c2c1	-22.1% (inactive)
CCN(/N=C/c1ccc(N(C)C)cc1)c1nc2ccccc2[nH]1	81% (active)
CSC1=N/C(=C\c2ccc3c(c2)OCO3)C(=O)S1	5.49% (inactive)
NC(=S)Nc1c(Cl)cccc1Cl	-2.54% (inactive)
CC/C=C/C(=O)N1CC2(CC(c3cccc(NC(=O)CC)c3)=NO2)C[C@H]1C(N)=O (stereo not given in full)	-7.66% (inactive)
